PubChem BioAssay AID1159580 (chemical genetic matrix, 2015)
Screen size: about 5,500 compounds; about 2,000 (36%) were called active. Not shown: some 18% with an inconclusive outcome. No stated cut-off is given here; in the data, active means normalized growth mostly below about 0.91 (no sharp cut-off); inconclusive means no clear call, values can overlap the other calls; inactive means mostly above about 0.92. The list shows a part of the results.

Assay: chemical genetic growth profiling, strain panel (AID 1159580);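 further: tested at 20 µM; growth read once vehicle control cultures reached saturation at 30 °C; 1 = growth at the plate median or of vehicle wells; lower values mean less growth of the strain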
Conditions: S. cerevisiae deletion strains, growth OD

Measured: normalized growth

O=C(O)c1cc(=O)c2ccc(Cl)cc2[nH]1
inactive: locus YAL013W, strain DEP1, active compounds read low 1.01 | locus YAL021C, strain ccr4, active compounds read low 1 | locus YAL026C, strain drs2, active compounds read low 1.03 | locus YAL030W, strain snc1, active compounds read low 1.01 | locus YAL040C, strain CLN3, active compounds read low 1.01 | locus YBL061C, strain skt5, active compounds read low 1.02 | locus YBR009C, strain hhf1, active compounds read low 1.01 | locus YBR021W, strain FUR4, active compounds read low 1.01 | locus YBR023C, strain chs3, active compounds read low 1.02 | locus YBR171W, strain sec66, active compounds read low 1.03 | locus YBR229C, strain ROT2, active compounds read low 1.02 | locus YBR231C, strain swc5, active compounds read low 1.02 | locus YBR279W, strain paf1, active compounds read low 1.01 | locus YCL011C, strain gbp2, active compounds read low 1.02 | locus YCL016C, strain dcc1, active compounds read low 1.04 | locus YCL029C, strain bik1, active compounds read low 0.998 | locus YCL061C, strain MRC1 (second series), active compounds read low 1.01 | locus YCL061C, strain MRC1, active compounds read low 1.01 | locus YCL069W, strain vba3, active compounds read low 1.01 | locus YCR088W, strain abp1, active compounds read low 1.01 | locus YDL005C, strain med2, active compounds read low 1.02 | locus YDL035C, strain GPR1, active compounds read low 1.02 | locus YDL040C, strain nat1, active compounds read low 1.01 | locus YDL074C, strain BRE1, active compounds read low 1.06 | locus YDL101C, strain DUN1, active compounds read low 1.01 | locus YDL134C, strain PPH21, active compounds read low 1.01 | locus YDL185W, strain tfp1, active compounds read low 0.988 | locus YDL192W, strain arf1, active compounds read low 0.993 | locus YDR001C, strain nth1, active compounds read low 1.01 | locus YDR069C, strain doa4, active compounds read low 0.999 | locus YDR101C, strain arx1, active compounds read low 0.999 | locus YDR137W, strain rgp1, active compounds read low 1.01 | locus YDR150W, strain NUM1, active compounds read low 1.01 | locus YDR159W, strain sac3, active compounds read low 0.998 | locus YDR162C, strain NBP2, active compounds read low 1.01 | locus YDR195W, strain ref2 1 | locus YDR297W, strain sur2, active compounds read low 1.02 | locus YDR318W, strain mcm21, active compounds read low 0.989 | locus YDR334W, strain swr1, active compounds read low 1.01 | locus YDR335W, strain msn5, active compounds read low 1.03 | locus YDR363W, strain ESC2, active compounds read low 1.03 | locus YDR388W, active compounds read low 0.999 | locus YDR392W, strain spt3, active compounds read low 1.07 | locus YDR502C, strain sam2, active compounds read low 1.01 | locus YEL003W, strain gim4, active compounds read low 1.02 | locus YEL037C, strain rad23, active compounds read low 1.02 | locus YEL061C, strain CIN8 (second series), active compounds read low 1.01 | locus YEL061C, strain CIN8, active compounds read low 1.01 | locus YER002W, strain NOP16, active compounds read low 1.03 | locus YER015W, strain faa2, active compounds read low 1.02 | locus YER016W, strain bim1, active compounds read low 1.04 | locus YER110C, active compounds read low 0.99 | locus YER111C, strain swi4, active compounds read low 1.01 | locus YER155C, strain BEM2 (second series), active compounds read low 1.02 | locus YER155C, strain BEM2, active compounds read low 1.01 | locus YER167W, strain BCK2, active compounds read low 0.995 | locus YFR010W, strain ubp6, active compounds read low 0.986 | locus YGL078C, strain dbp3, active compounds read low 1 | locus YGL086W, strain mad1, active compounds read low 1 | locus YGL167C, strain pmr1, active compounds read low 1.01 | locus YGL173C, strain kem1, active compounds read low 1.02 | locus YGL227W, strain vid30, active compounds read low 1.04 | locus YGL240W, strain doc1, active compounds read low 1.01 | locus YGL248W, strain PDE1, active compounds read low 1.03 | locus YGL253W, strain hxk2, active compounds read low 1.02 | locus YGR078C, strain PAC10, active compounds read low 1.03 | locus YGR135W, strain pre9, active compounds read low 0.976 | locus YGR252W, strain gcn5, active compounds read low 0.992 | locus YHR013C, strain ard1, active compounds read low 1.04 | locus YHR027C, strain rpn1, active compounds read low 0.994 | locus YHR030C, strain SLT2, active compounds read low 1.01 | locus YHR079C, strain IRE1 (second series), active compounds read low 0.99 | locus YHR094C, strain hxt1, active compounds read low 0.992 | locus YHR129C, strain ARP1, active compounds read low 1.02 | locus YHR142W, strain chs7, active compounds read low 1.04 | locus YHR200W, strain rpn10, active compounds read low 0.992 | locus YIL066C, strain RNR3, active compounds read low 1.03 | locus YIL073C, strain SPO22, active compounds read low 0.979 | locus YIL125W, strain kgd1, active compounds read low 0.994 | locus YIR030C, strain dcg1, active compounds read low 0.995 | locus YJL092W, strain hpr5, active compounds read low 1.02 | locus YJL095W, strain BCK1 (second series), active compounds read low 1.03 | locus YJL095W, strain BCK1, active compounds read low 1.04 | locus YJL115W, strain asf1, active compounds read low 1.01 | locus YJL129C, strain trk1, active compounds read low 1.03 | locus YJL134W, strain LCB3, active compounds read low 1.01 | locus YJL154C, strain vps35, active compounds read low 1.01 | locus YJL164C, strain tpk1, active compounds read low 1.01 | locus YJL166W, strain qcr8, active compounds read low 1.02 | locus YJL168C, strain set2, active compounds read low 0.992 | locus YJL187C, strain SWE1 (second series), active compounds read low 1.04 | locus YJL187C, strain SWE1, active compounds read low 1.02
